Bioassay records as filed in PubChem.
HP1b chromo inh – blocks HP1-beta chromodomain binding to methylated histone tails. 390,000 tested, 0.56% active. Potency, µM (titrated, usually from 114 µM), for the others: top-dose activity change, negative = inhibition, hits mostly inhibitors. AlphaScreen HP1-beta / biotin-H3K9me3 peptide binding. P83916. AID 540317; note: nearly all actives have a fitted effect of over 70% in size
Target sequence (P83916 whole entry, looked up): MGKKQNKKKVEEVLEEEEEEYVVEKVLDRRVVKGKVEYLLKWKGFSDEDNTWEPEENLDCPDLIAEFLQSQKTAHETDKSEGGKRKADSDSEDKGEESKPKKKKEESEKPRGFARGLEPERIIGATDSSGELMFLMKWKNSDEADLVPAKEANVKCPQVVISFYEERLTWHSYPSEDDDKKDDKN
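Compound inhibition of the preformed complex between 50 nM HP1-beta and 50 nM biotinylated H3K9me3 peptide was read by AlphaScreen. Buffer was PBS pH 7.4 with 0.01% Tween-20. Incubations ran 30 min at room temperature, with 10 ug/mL donor/acceptor beads.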
G9a block – G9a (human) methyltransferase inhibition. Q96KQ7. G9a H3K9 monomethylation, AlphaScreen, 2 h. Potency, µM (series often up to 102 µM), for inactives: at the top dose activity, negative = inhibition, most hits filed as inhibitors. 350,000 tested, 8.8% active; note: % is set by controls: 0 for no effect and ±100 for the full control effect; nearly all actives have a fitted effect of over 75% in size
Target sequence (Q96KQ7 913-1193 limits assumed): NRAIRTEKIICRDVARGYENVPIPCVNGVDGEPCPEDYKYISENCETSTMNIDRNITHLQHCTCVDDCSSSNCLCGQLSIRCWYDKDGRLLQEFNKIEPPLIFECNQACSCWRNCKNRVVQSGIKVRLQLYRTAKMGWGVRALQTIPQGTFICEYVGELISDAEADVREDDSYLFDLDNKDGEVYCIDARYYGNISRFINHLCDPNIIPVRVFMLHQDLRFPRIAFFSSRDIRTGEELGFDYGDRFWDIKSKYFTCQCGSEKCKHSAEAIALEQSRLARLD
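Compounds were preincubated with 20 nM G9a for 15 min, after which biotinylated H3K9 peptide (500 nM) and SAM (20 uM) started a 2 h room-temperature reaction. Monomethylated product was quantified by antibody-based AlphaScreen chemiluminescence.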
Sfp PPTase inh – inhibitors of Bacillus subtilis Sfp phosphopantetheinyl transferase | Potency, µM, inactives show largest response in the series, negative = inhibition, most hits filed as inhibitors | Q9F4F7 | 310,000 tested, 3.5% active | Biochemical Sfp PPTase activity, qHTS;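 note: the enzyme is Sfp with the accession as filed and its product quenches rhodamine fluorescence; 0% = enzyme reaction without inhibitor and -100% = no enzyme wells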
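Fluorescence-quenching assay: 15 nM Sfp-PPTase preincubated 15 min at room temperature with compound, then 5 uM rhodamine-CoA and 12.5 uM BHQ-2-labelled YbbR peptide added. Fluorescence (ex 525/em 598 nm) read at start and after 30 min; difference gives rate.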
BAZ2B block – inhibitors of human BAZ2B bromodomain; AlphaScreen BAZ2B-H3K14Ac peptide displacement; Potency, µM (highest dose often 114 µM), without a hit: at the top dose activity change, negative = inhibition, usual class: inhibitors; 360,000 tested, 4.4% active; note: % is set by controls: 0 for no effect and ±100 for the full control effect; nearly all actives have a fitted effect of over 60% in size
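In this displacement format the biotinylated H3(5-23) peptide acetylated at Lys14 serves as ligand at 50 nM, with BAZ2B at 50 nM in PBS pH 7.4 containing 0.01% Tween-20. Donor and acceptor beads are 10 ug/mL final.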
JMJD2A Tudor – JMJD2A Tudor domain (human) inhibition | O75164 | AlphaScreen JMJD2A-Tudor / H3K4me3 peptide binding | Potency, µM (highest dose often 114 µM), for the others: top-dose activity change, negative = inhibition, actives largely listed as inhibitors | 390,000 tested, 4.4% active | AID 504339; note: % is set by controls: 0 for no effect and ±100 for the full control effect; nearly all actives have a fitted effect of over 50% in size
Numbers without * were called inactive; ? = inconclusive; · = no result given; ! = not confirmed by another sample; [ ] = remark or other dose. An excerpt weighted towards active compounds, which were near 12% of everything screened. Calls come from the whole dose curve; as a rule, active = well fitted curve in the direction sought with a large enough effect; inconclusive = small, poorly fitted or top-dose-only effect, or another doubt; inactive = no such curve, though single readings can be large; an effect the other way counts as inactive or inconclusive. Potency is the fitted concentration of half-maximal effect.

SMILES	HP1b chromo inh	G9a block	Sfp PPTase inh	BAZ2B block	JMJD2A Tudor
Cc1cccc(Nc2nnc(SCC(=O)c3ccc(O)cc3O)s2)c1	38.3%	44.7µM*	-6.7%	-4.6%	-26.7%
COc1ccc(C2C(C(=O)OCC3CCCO3)=C(C)NC3=C2C(=O)CC(c2ccco2)C3)cc1O (centres undefined)	-15.8%	-16.6%	56.2µM*	-10.7%[57.1 µM]	-19.6%[57.1 µM]
O=C(NN1C(=O)/C(=C/c2cccc(O)c2)SC1=S)c1ccccc1O	-18.4%[57 µM]	-8.2%[59 µM]	-0.4%	44.7µM*	44.7µM*
O=C(Nc1ccc2cn[nH]c2c1)c1ccccc1F	26.8%	0.9%[59 µM]	2.0%	3.9%	-14.8%
CC1(C)CC(=O)C(N=Nc2c(Cl)cc(Cl)cc2Cl)=C(O)C1	-14.3%	3.9%[59 µM]	-3.6%	?	50.1µM*
C#CCOCCOCCOCCNc1nc(N2CCN(C(=O)CCCCCCCCCCNC(=O)[C@H]([C@@H](C)CC)n3cc(CCCCN=C(N)N)nn3)CC2)nc(N2CCN(C(=O)CCCCCCCCCCNC(=O)[C@H]([C@@H](C)CC)n3cc(CCCCN=C(N)N)nn3)CC2)n1	·	-8.6%[2.33 µM]	·	50.1µM*	·
Cc1ccc(S(=O)(=O)N(C#N)c2nc(C)cc(C)n2)cc1	56.0%	44.7µM*	5.3%	?	-13.6%
Cc1ccc(OCC(=O)Nc2ccc(S(=O)(=O)N3CCN(C)CC3)cc2)cc1	52.5%	11.2µM*	7.5%	-37.1%	-13.0%
CCCOc1ccc(C2C(C(=O)c3cc4ccccc4o3)=C(O)C(=O)N2c2cc(C)on2)cc1 (centres undefined)	9.3%	31.6µM*	6.7%	-29.9%	?
O=C(CCNc1ccccc1)c1cccc([N+](=O)[O-])c1	-0.1%	17.8µM*	-15.6%	?	?
CN(C)S(=O)(=O)N(CCN1CCOCC1)Cc1ccccc1F	50.5%	?	8.5%	-8.4%	19.9%[11.4 µM]
CC1CC(C)CN(C(=O)c2ccc3c(c2)N(Cc2ccccc2)CCS3)C1 (centres undefined)	11.1%	39.8µM*	?	?	?
COc1ccc(C(=O)NCCC(C)C)cc1S(=O)(=O)N1CCOCC1	24.5%	0.1%[59 µM]	12.9%	-2.9%	5.2%
NNC(=O)c1cccc(O)c1	41.0%	18.4%[59 µM]	0.9%	-20.2%	-6.3%
COc1ccc2[nH]cc(CCNc3cc(-c4ccccc4Cl)ncn3)c2c1	·	3.5%[0.501 µM]	?	·	·
O=C(N/N=C/C=C\c1ccco1)c1ccccn1	?	35.5µM*	20µM*	56.2µM*	79.4µM*
O=[N+]([O-])c1ccccc1N/N=C/c1ccccc1	3.4%	-21.4%	2.1%	-11.9%	-16.0%
CCCc1ncc(C[n+]2ccccc2C)c(N)n1	47.0%	?	-51.1%	1.1%	-35.2%
COCCN(C(=O)c1cccc(N2C(=O)CCC2=O)c1)c1nc(-c2ccc([N+](=O)[O-])cc2)cs1	-11.4%	-48.4%	·	-27.4%	-32.2%
Clc1ccc(-c2csc(=Nc3ccccc3)n2Cc2ccc3c(c2)OCO3)cc1	?	12.6µM*	·	?	?
CSCC[C@H](NC(=O)N1CCn2c1nc1ccccc12)C(=O)N[C@H](Cc1ccccc1)C(=O)O	21.1%	-4.1%[12.7 µM]	10.1%	?	?
Oc1ccccc1C1=NN(c2ccccc2)C(c2ccc(F)cc2)C1 (centres undefined)	290.8%	385.6%	-3.8%	139.9%	219.6%
COc1ccc(CNC(=O)C(OC(=O)c2ccco2)c2ccc(OC)cc2)cc1 (centres undefined)	37.1%	2.9%[59 µM]	4.8%	-5.1%	-5.9%
CCc1ccc(NC(=O)CCCn2nc(CC)n3c(cc4occc43)c2=O)cc1	13.7%	-8.9%	5.3%	?	-29.3%
O=C(COC(=O)C1CCN(c2ccc(C(F)(F)F)cn2)CC1)Nc1ccc(Cl)cc1	52.3%	7.4%[0.501 µM]	·	7.6%	0.7%
SMILES	HP1b chromo inh	G9a block	Sfp PPTase inh	BAZ2B block	JMJD2A Tudor
COc1cc(C(C)=O)ccc1OCc1nnc(-c2ccccc2Br)o1	53.7%	11.0%	4.1%	-5.6%	-4.9%
Cc1nc(C(=O)O)cc2c1[nH]c1ccccc12	67.0%	12.0%[12.7 µM]	·	50.1µM*	79.4µM*
CCOC(=O)C1=C(O)C(=O)N(CCCn2ccnc2)C1c1ccc(OC)cc1 (centres undefined)	·	44.7µM*	6.3%	-36.1%	·
Cc1ccc(NC(=O)CSc2nnc(NC(=O)CN3CCOCC3)s2)cc1	18.9%	-16.4%[12.7 µM]	-2.1%	-36.9%	?
COc1ccc(CCNC(=O)Cn2ccc3cc(S(=O)(=O)N4CCCCC4)ccc32)cc1OC	-9.3%	-8.2%[59 µM]	·	-24.1%	-22.4%
Cn1c(-c2cc3c(C(F)(F)F)nn(C)c3s2)n[nH]c1=S	-10.8%	31.6µM*	?	-35.0%	11.2µM*
COC(=O)N1CC=CC1(C)C(=O)NCC1CC1 (centres undefined)	·	·	33.8%	·	·
Oc1ccc(C23CC4CC(CC(C4)C2)C3)cc1O	?	0.708µM*	79.4µM*	?	22.4µM*
CCc1ccccc1NC(=O)Nc1cccs1	42.6%	50.1µM*	50.1µM*	2.5%	-13.1%
COc1ccc(OC)c(CN2CCC(N3CCC(C(=O)NC4CC4)CC3)CC2)c1	57.4%	·	13.6%	-8.7%	-14.2%
C=CC[C@@H](CC(=O)N[C@@H](CO)Cc1ccccc1)C(=O)N[C@H](COC(=O)[C@H](CC=C)CC(=O)OC(C)(C)C)Cc1c[nH]c2ccccc12	9.4%	·	·	·	?
CCN1CCN(S(=O)(=O)c2ccc(Cl)c(C(=O)N(CCc3ccccc3)Cc3ccccc3)c2)CC1	4.5%	·	·	·	?
O=C(NCc1ccc2c(c1)OCO2)C1CC(c2cccc(Br)c2)=NO1 (centres undefined)	31.6%	·	-18.2%	-3.2%	-4.4%
Cc1[nH]nc2c1C(c1ccsc1C)C(C#N)=C(N)O2 (centres undefined)	12.0%	79.4µM*	13.1%	1.3%	-23.9%
Cc1ccc(N2CC(C(=O)Nc3nnc(SCc4cccnc4)s3)CC2=O)cc1 (centres undefined)	47.2%	15.8µM*	-1.5%	-2.7%	-2.9%
O=[N+]([O-])c1ccc(Nc2ccccc2O)c2nonc12	?	?	-0.4%	?	50.1µM*
CN(C)c1cccc(N=C2C=C(N3CCOCC3)CC(C)(C)C2)c1	-11.4%	3.16µM*	23.7%	-2.9%	50.1µM*
COc1cccc(NC(=O)CCN2C(=O)c3cccc([N+](=O)[O-])c3C2=O)c1	9.1%	-6.2%	9.2%	3.3%	-8.8%
Cc1ccc(OCCN2CCCC2)cc1	?	22.4µM*	3.5%	-38.7%	17.8µM*
O=C(c1ccc(Cn2ccc([N+](=O)[O-])n2)cc1)N1CCN(Cc2ccccc2)CC1	4.6%	·	3.7%	-13.4%	-24.0%
N#Cc1c(NC(=O)c2cc(-n3cnnc3)ccc2Cl)sc2c1CCCC2	0.2%	11.2µM*	13.9%	-25.9%	-31.5%
CCOC(=O)C1CCCN(C2CC(=O)N(c3ccc(C)c(C)c3)C2=O)C1 (centres undefined)	30.3%	-42.7%[59 µM]	8.4%	0.6%	-9.8%
